High-throughput results (PubChem BioAssay)
A selection: hits, their analogues and other compounds. The true share with any hit is near 5.7%.
KB-V1 cytotox: KB-V1 MDR subline cytotoxicity | KB-V1 MDR cells viability, CellTiter-Glo, 72 h | Potency, µM (series often up to 46.1 µM), usual class: cytotoxic | 400,000 tested, 3.4% active; also: nearly all actives have a fitted effect of over 60% in size
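Following 72 h at 37 degrees C with compound, KB-V1 cell viability was read by CellTiter-Glo luminescence, medium being phenol-red-free DMEM plus 10% FBS; concentration-response parameters came from normalized, curve-fitted qHTS data.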
KB-3-1 cytotox: KB-3-1 parental cell cytotoxicity; KB-3-1 viability, CellTiter-Glo ATP luminescence, 72 h; Potency, µM (top dose mostly 46.1 µM), hits mostly cytotoxic; 400,000 tested, 1.4% active; also: nearly all actives have a fitted effect of over 60% in size
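Cells are dispensed, compounds pinned in, plates held at 37 °C for 72 h, then CellTiter-Glo is added and luminescence read after 10 minutes. Cell line: parental KB-3-1 in phenol-red-free DMEM, 10% FBS.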
HT1080 IDH1KD tx: kills HT-1080 cells with IDH1 knockdown; 360,000 tested, 2% active; HT-1080 IDH1 knockdown viability, ATP luminescence, 48 h; Potency, µM (titrated, usually from 46.1 µM), without a hit: at the top dose activity, negative = toxicity, actives largely listed as cytotoxic;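 also: 0% = DMSO wells and -100% = cell-free medium wells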
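Cytotoxicity counter-line: IDH1KD HT-1080, 48 h, CellTiter-Glo. Curves classed by r2, magnitude and activity.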
HT1080-NT tox: kills 2HG-producing HT-1080-NT fibrosarcoma cells. AID 686970. Potency, µM (doses to about 46.1 µM), without a hit: at the highest dose activity, negative = less viability, most hits filed as cytotoxic. 360,000 tested, 1.6% active. HT-1080-NT fibrosarcoma viability, CellTiter-Glo ATP luminescence, 48 h;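 also: NT is the 2HG producing partner of a matched IDH1 knockdown line; 0% = DMSO-treated cells and -100% = media-only wells without cells; nearly all actives have a fitted effect of over 55% in size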
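Fibrosarcoma NT cells, 750 per well in 5% FBS RPMI, were exposed to compound for 48 hours. Viability: CellTiter-Glo luminescence.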
The depositor's hits bear a star; i = inactive; ? = inconclusive; . = no result given; ! = a repeat was not active; [ ] = remark or other dose. Calls follow the shape of the dose curve; as a rule, active = well fitted curve in the direction sought with a large enough effect; inconclusive = small, poorly fitted or top-dose-only effect, or another doubt; inactive = no such curve, though single readings can be large; an effect the other way counts as inactive or inconclusive. Unless noted, % is scaled to controls: 0 for no effect and ±100 for the full control effect; potency is read from the fitted curve at half-maximal effect.

SMILES	KB-V1 cytotox	KB-3-1 cytotox	HT1080 IDH1KD tx	HT1080-NT tox
CN(C(=O)CSc1nc2ccc(NC(=O)c3cccc(F)c3)cc2s1)c1ccccc1	9.2µM*	?	.	.
Cc1ccc(-c2cn3nc(N4CCCC(C(=O)NCc5ccccc5F)C4)sc3n2)cc1 (configuration not stated)	i	i	.	.
Oc1ccc2ccccc2c1/C=N/Nc1nnc(-c2ncc[nH]2)c2ccccc12	?	?	5.17µM*	5.8µM*
C/C(=N\NC(=S)NCc1ccccc1)c1ccc(C(C)(C)C)cc1	18.4µM*	i	?	-25.9%
c1cncc(-c2nc3cc4ccccc4cc3[nH]2)c1	?	i	-16.2%	-27.7%
CCc1ccc(NC(=O)Cn2c(=O)n(CCC(=O)NCCc3ccc(OC)c(OC)c3)c(=O)c3ccccc32)cc1	i	i	.	.
Cc1ccc2c(c1)N(C(=O)N1CCC(C(=O)NC3CCCCCC3)CC1)CCO2	i	i	.	.
CCOc1ccc(Cl)cc1S(=O)(=O)n1cnc2ccccc21	4.47µM*	?	11.2µM*	11.2µM*
C(C#CCCCCCCCCC[n+]1ccccc1)#CCCCCCCCCC[n+]1ccccc1	i	3.66µM*!	7.31µM*	8.2µM*
Cc1ccc(C)c(N2CCN(C(=O)c3ccc4nc(N5CCOCC5)sc4c3)CC2)c1	?	?	-13.4%	1.1%
c1ccc2c(c1)c1c(c3ccccc32)CN2CCCC2C1 (configuration not stated)	16.4µM*	?	23.1µM*	?
O=C(c1ccc(Cl)cc1)c1c[nH]c(C(=O)NNc2ccccc2)c1	i	i	5.17µM*	?
Cc1cccc(C(=O)Nc2ccc(C(=O)Nc3ccc(O)cc3)cc2)c1	i	i	7.31µM*	20.6µM*
CCOc1ccc(Cl)cc1CNCCCSc1nnnn1C	i	i	.	.
CCc1cccc(CC)c1NC(=O)Cn1nnc2sc3c(c2c1=O)CCCC3	i	i	.	.
CCOC(=O)c1c(NC(=O)c2cc(=O)c3cc(C)ccc3o2)sc2c1CCCC2	i	i	.	.
CCN(CC)S(=O)(=O)c1cc(C(=O)Nc2ccc(Cl)cn2)ccc1C	9.2µM*	i	-2.7%[9.24 µM]	-10.4%
CC(CC(=O)Nc1cc([N+](=O)[O-])ccc1Cl)c1ccccc1 (configuration not stated)	?	i	3.5%	11.1%
CCOc1ccc(NC(=O)N(CCC(C)C)C2CCN(C(C)=O)CC2)cc1	18.4µM*	i	-1.4%	8.4%
O=C(CSc1nnc(-c2ccc3c(c2)OCO3)n1-c1ccccc1)c1ccc(Cl)cc1	16.4µM*	i	11.5%	-5.0%
Oc1ccccc1N=Cc1c(O)ccc2ccccc12	i	i	18.4µM*	?
CN1CCCC(CN2c3ccccc3Sc3ccccc32)C1 (configuration not stated)	?	i	20.6µM*	?
CCSc1nnc(NC(=O)c2cccc(OCc3c(C)noc3C)c2)s1	i	i	-10.8%	-0.5%
COc1cc2nc(/C=C/c3cc(OC)c(OC)c(OC)c3)sc2cc1SC	10.3µM*	23.1µM*	?	?
COc1cccc(C2=NOC(C(=O)NCc3ccccc3)C2)c1 (configuration not stated)	?	11.6µM*	?	?
SMILES	KB-V1 cytotox	KB-3-1 cytotox	HT1080 IDH1KD tx	HT1080-NT tox
CC1CCc2noc(NC(=O)c3ccccc3[N+](=O)[O-])c2C1 (configuration not stated)	i	i	.	.
CCCN1CNc2c(c(=O)[nH]c(=S)n2CCc2ccc(C)cc2C)C1	.	.	1.8%	14.0%
CCOc1cnn(-c2ccccc2)c(=O)c1Cl	i	i	16.4µM*	?
CCc1ccc(-c2nc(CN3CCC(C(=O)N4CCN(c5ccccc5)CC4)CC3)c(C)o2)cc1	8.2µM*	i	-15.8%	-12.8%
Cc1ccccc1C(=O)NCCCCc1ccccc1	i	i	8.2%	1.0%
CC(=O)Nc1ccc(C(=O)N2CCCC(c3cc(C(=O)Nc4ccccc4)no3)C2)cc1 (configuration not stated)	i	i	12.5%	19.4%
CCN(CC)c1ccccc1/C=C/[n+]1ccc(CCCCI)c2ccccc21	?	3.66µM*	.	.
Cc1oc2ccc(O)c(CN3CCN(Cc4ccccc4)CC3)c2c1C(=O)Nc1ccccc1	i	i	.	.
CCCC[C@H]1COCCS(=O)(=O)N1Cc1ccc(C)cc1	16.4µM*	16.4µM*	-5.6%	-2.0%
